# ELG1 repair inh: qHTS screen for small molecules that inhibit ELG1-dependent DNA repair in human embryonic kidney (HEK293T) cells expressing luciferase-tagged ELG1; HEK293T ELG1-luciferase reporter, luminescence, 16 h; DNA damage induced by 5-fluorouridine; 330,000 tested, 2.3% active; AID 504467, 2011; Potency, µM (top dose mostly 46.1 µM), usual class: inhibitors; note: nearly all actives have a fitted effect of over 55% in size
#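 HEK293T cells expressing luciferase-tagged ELG1 (2,000/well) received 5-Fluorouridine plus compound or DMSO for 16 hr at 37 °C. Luciferase was read by ONE-Glo luminescence after 30 min at room temperature.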
# VP16 counter: VP16 counterscreen qHTS for inhibitors of ROR gamma transcriptional activity; Drosophila S2 Gal4-VP16 UAS-luciferase, luminescence, 20 h; Potency, µM (doses to about 53.6 µM), hits mostly inhibitors; 310,000 tested, 3.5% active; AID 2546, 2010;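 note: Gal4-VP16 expression switched on by copper sulfate through the metallothionein promoter; nearly all actives have a fitted effect of over 50% in size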
# TDP1 cell noCPT: qHTS for Inhibitors of human tyrosyl-DNA phosphodiesterase 1 (TDP1): qHTS in cells in absence of CPT; DT40 Tdp1-/- hTDP1 cells, no CPT, ATP luminescence, 48 h; Potency, µM (series often up to 46.2 µM), most hits filed as inhibitors; 420,000 tested, 15% active; AID 686978, 2013; note: nearly all actives have a fitted effect of over 55% in size
#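 Chicken DT40 Tdp1-/- cells stably complemented with human TDP1 were seeded at 400 cells/well with DMSO in place of 20 nM camptothecin. After compound pinning, cells grew at least 48 hr at 37 °C; viability read by CellTiter-Glo luminescence.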
# 12-LOX inh: Primary qHTS assay for inhibitors of human arachidonate 12S-lipoxygenase (ALOX12): Round 2 | Polyunsaturated fatty acid lipoxygenase ALOX12 (Homo sapiens), P18054 | Potency, µM (highest dose often 108 µM), actives largely listed as inhibitors | 580,000 tested, 1.1% active | purified 12hLO, xylenol orange hydroperoxide absorbance
#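 Purified human 12hLO at 150 nM in 25 mM Hepes, 0.01% Triton X-100, pH 7.0, preincubated 15 min at room temperature with compound. Reaction started with 40 uM arachidonic acid, 30 min at room temperature. Hydroperoxide measured by Fe-xylenol orange, 573/405 nm absorbance ratio.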
# RORgamma inh: qHTS for inhibitors of ROR gamma transcriptional activity; Drosophila S2 Gal4-RORgamma UAS-luciferase reporter, 20 h; Potency, µM (top dose mostly 53.6 µM), usual class: inhibitors; 310,000 tested, 5.4% active; AID 2551, 2010; note: nearly all actives have a fitted effect of over 60% in size
# Target sequence (P51450 whole entry, looked up, the tested form may be a part): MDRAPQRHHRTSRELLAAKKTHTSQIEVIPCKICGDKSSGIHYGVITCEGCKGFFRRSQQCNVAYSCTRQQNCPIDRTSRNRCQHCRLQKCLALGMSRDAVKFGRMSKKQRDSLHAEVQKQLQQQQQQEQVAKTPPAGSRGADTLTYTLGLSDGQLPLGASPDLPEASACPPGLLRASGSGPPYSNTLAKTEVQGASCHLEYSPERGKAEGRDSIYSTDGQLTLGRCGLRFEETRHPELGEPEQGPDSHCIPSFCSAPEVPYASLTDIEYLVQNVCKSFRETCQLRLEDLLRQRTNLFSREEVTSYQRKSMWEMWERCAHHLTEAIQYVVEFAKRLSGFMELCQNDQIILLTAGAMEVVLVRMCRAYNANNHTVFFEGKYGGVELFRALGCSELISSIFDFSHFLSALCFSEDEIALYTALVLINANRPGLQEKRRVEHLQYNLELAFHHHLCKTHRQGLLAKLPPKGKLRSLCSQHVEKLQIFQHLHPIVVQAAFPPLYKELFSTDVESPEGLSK
#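 Luminescence from a UAS-regulated Photinus luciferase reporter in stably transfected Drosophila Schneider cells is measured; decreased signal marks ROR gamma inhibition. Fusion expression is induced by 700 uM copper sulfate for 20 hr.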
# TDP1 cell CPT: qHTS for Inhibitors of human tyrosyl-DNA phosphodiesterase 1 (TDP1): qHTS in cells in presence of CPT; chicken DT40 Tdp1-/-;hTDP1 cells + 20 nM CPT, ATP luminescence, 48 h; Potency, µM (doses to about 46.2 µM), actives largely listed as inhibitors; 420,000 tested, 12% active; note: nearly all actives have a fitted effect of over 55% in size
#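 Chicken DT40 Tdp1-/- cells stably complemented with human TDP1 were seeded at 400 cells/well in medium containing 20 nM camptothecin, exposed to pin-transferred compounds, and grown at 37 °C for at least 48 hr. Viability was read as ATP luminescence.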
# Numbers stand for hits; . = inactive; ? = inconclusive; / = not tested or not shown; [ ] = another dose, or the depositor's remark. Sampled rows, rich in hits. Any-hit rate of the full collection: about 15%. Calls come from the whole dose curve; as a rule, active = well fitted curve in the direction sought with a large enough effect; inconclusive = small, poorly fitted or top-dose-only effect, or another doubt; inactive = no such curve, though single readings can be large; an effect the other way counts as inactive or inconclusive.
SMILES,ELG1 repair inh,VP16 counter,TDP1 cell noCPT,12-LOX inh,RORgamma inh,TDP1 cell CPT
N#Cc1cccc(NC(=O)c2cc(C3CCCCN3S(=O)(=O)c3cccc4cccnc34)on2)c1 (stereo not given),/,/,18µM,.,/,?
Nc1cc(-c2ccc(Br)cc2)nn1S(=O)(=O)c1ccccc1,.,.,.,.,.,.
COc1cccc(CNc2cc(C)nc3nc(-c4ccc(C)cc4)nn23)c1,/,/,/,.,/,/
COc1ccc(OCC(=O)NNC(=S)NC(=O)c2ccc([N+](=O)[O-])cc2)cc1,.,5.62µM,?,?,5.62µM,?
Oc1c(Br)cc(Br)cc1C=Nc1ccc2[nH]ncc2c1,?,.,?,?,.,.
Cc1ccc2c(c1)C(c1ccccc1)N(C(=O)COc1ccc(Cl)cc1Cl)CC(=O)N2 (stereo not given),/,/,21µM,.,/,21µM
CCn1c2ccccc2c2nnc(SCC(=O)N3CC(C)OC(C)C3)nc21 (stereo not given),?,.,16µM,.,.,?
Clc1ccc(NCn2cncn2)nc1,.,.,.,.,.,23.1µM
O=C(NNc1ccccc1)c1ccccc1,/,/,.,.,/,.
COc1ccccc1-c1cc2nc(NCCc3ccc(S(N)(=O)=O)cc3)ccn2n1,/,/,20.6µM,.,/,?
CC1CCCC(N2CCN(Cc3ccc(Cl)cc3)CC2)C1 (stereo not given),/,/,/,0.79µM,/,/
COc1ccccc1Cc1c(-c2cccc(Cl)c2)nc2ccc(Cl)cn12,/,/,18.4µM,?,/,23.1µM
COc1ccc(-c2[nH]ncc2CN(C)C(C)c2cccs2)c(F)c1 (stereo not given),.,.,?,.,.,16µM
Cc1ccc(C(C)C)c(OCC(=O)N2CCN(c3ncccn3)CC2)c1,.,/,?,.,/,.
O=C(C1CCC1)N1CCCc2cc(S(=O)(=O)Nc3ccc(F)cc3)ccc21,/,/,23µM,.,/,?
Cc1ccc(S(=O)(=O)NC(=O)C2(C)CCN2C(=O)c2cccc(F)c2)cc1 (stereo not given),/,/,.,35µM,/,.
COc1ccc(-c2c(-c3ccc(S(C)(=O)=O)cc3)sc3ccc(OC)cc23)cc1,.,/,13µM,.,/,?
COc1ccc(C)c2sc(NNC(=O)COc3ccccc3)nc12,?,.,/,/,7.1µM,/
NC(=O)COC(=O)c1cc(-c2ccc(-c3ccccc3)cc2)nc2ccccc12,/,/,/,.,/,/
CN(C)c1cc[n+](CC(=O)Nc2ccc(OC(F)F)cc2)cc1,.,.,14.6µM,?,.,23.1µM
CCOC(=O)C1=CCC(c2ccc(CC)cc2)N(S(=O)(=O)c2ccc(C)cc2)C1 (stereo not given),/,/,9.2µM,.,/,23µM
Cc1ccc(Cn2c(SCc3ccc(C(=O)NC4CCCCC4)cc3)nc3ccncc32)cc1,/,/,21µM,.,/,?
NC(=O)C1CCCc2c1[nH]c1ccc(Cl)cc21 (stereo not given),/,/,/,.,/,/
CCc1ccc(NC(=O)c2cc3c(C)nc4ccccc4c3o2)cc1,?,.,16µM,.,.,18µM
O=C(Nc1nccs1)c1ccc2c(=O)n3c(nc2c1)CCCCC3,?,.,16µM,.,?,?
SMILES,ELG1 repair inh,VP16 counter,TDP1 cell noCPT,12-LOX inh,RORgamma inh,TDP1 cell CPT
COc1ccc2oc(=O)cc(CN3CCN(C(=O)c4cccc(C)c4)CC3)c2c1,/,/,/,.,/,/
Cc1ccc(N2CCC(NC(=O)Cc3ccccc3Cl)C2=O)cc1 (stereo not given),/,/,/,.,/,/
CCOC(=O)N1CCN(C(=O)Cn2ncc3c2-c2ccccc2OC3)CC1,.,.,.,.,.,?
CC(Sc1cc(Cl)ccc1Cl)C(=O)NCCC(=O)N1CCCCC1 (stereo not given),/,/,/,.,/,/
Cc1ccc(C)c(OCC(=O)Nc2ccccc2N2CCCC2)c1,.,.,?,.,.,?
O=C1CCN(C(=O)c2ccco2)CCCC(c2nc(-c3ccccc3)no2)CCN1 (stereo not given),/,/,/,.,/,/
CCOc1ccc(NS(=O)(=O)c2ccc3c(c2)CCCN3C(=O)C2CCC2)cc1,/,/,?,.,/,?
NC(=S)NN=C1CSSC1,/,/,3.66µM,/,/,7.31µM
Cn1c(=O)c2c(-c3ccccc3)n3c(c2n(C)c1=O)C(c1ccc(C#N)cc1)Nc1ccccc1-3 (stereo not given),/,/,/,.,/,/
Cc1ccc2c(n1)N(C)[C@H](CO)CCN(Cc1ccc(C(F)(F)F)cc1)C2,/,/,/,.,/,/
Cn1c(C(=O)N2CCCC2)cc2c(=O)n(C)c3ccccc3c21,.,.,.,.,.,.
COC(=O)c1scc(-c2ccc(C)cc2)c1S(=O)(=O)Nc1cc(OC)c(OC)c(OC)c1,/,/,?,.,/,21µM
CC(C)C(=O)N1CCN(CCNc2cc(=O)oc3ccccc23)CC1,/,/,/,.,/,/
C[C@]12CCC(O)CC1=CCC1C2CC[C@]2(C)/C(=N\NC(N)=S)CCC12 (stereo not given in full),.,.,.,?,13µM,.
Cc1ccc(NC(=O)Nc2ccccc2OCc2cc(=O)n3cccc(C)c3n2)cc1Cl,/,/,/,.,/,/
CCN(CC)c1ccc(NC(=O)Nc2ccc(C(C)=O)cc2)cc1,.,?,?,.,?,.
O=C(Nc1cccc(C(F)(F)F)c1)N[C@H]1[C@H](O)[C@@H](N2CCN(c3ccccc3)CC2)[C@@H]2OC[C@H]1O2,/,/,/,.,/,/
C[C@H](c1ccccc1)N1C[C@@H](COCc2ccccc2)Oc2cccc(N3CCCCC3)c2S1(=O)=O,/,/,/,.,/,/
O=C1CN(C(=O)c2ccc(S(=O)(=O)N3CCCCC3)cc2)C(c2ccc(F)cc2)c2cc(Cl)ccc2N1 (stereo not given),/,/,?,.,/,?
COc1ccc(/C=C2\SC(=O)N(CCC(=O)N3CCN(C)CC3)C2=O)cc1,?,.,?,.,.[1.91 µM],.
Cc1ccc(C(=O)CSc2nc3cc(C(=O)NC4CCCC4)ccc3c(=O)n2CC2CCCO2)c(C)c1 (stereo not given),/,/,?,.,/,10µM
COc1ccccc1NC(=O)C1=C(C)Nc2nc3ccccc3n2C1c1cccc(OC)c1OC (stereo not given),/,/,?,.,/,16.4µM
O=C(c1ccc2c3c(cccc13)CC2)C1CCCN(C(=O)c2ccc(=O)[nH]c2)C1 (stereo not given),.,.,.,?,.,.
Cc1ccc(C(=O)Nc2nc3ccc(S(=O)(=O)N4CCCC4)cc3s2)cc1,/,/,.,.,/,.
O=C(Nc1cccc(S(=O)(=O)Nc2ccccc2F)c1)c1ccc2ccccc2n1,?,.,23µM,?,.,?
SMILES,ELG1 repair inh,VP16 counter,TDP1 cell noCPT,12-LOX inh,RORgamma inh,TDP1 cell CPT
CCOc1ccc(-c2c(C)nn3c(C)c(C(=O)NCCc4ccc(Cl)cc4)cnc23)cc1OCC,/,/,6.51µM,.,/,14.6µM
COc1c(CC=C(C)C)c(O)cc2oc(=O)c3c4ccc(O)cc4oc3c12,/,/,18.4µM,/,/,?
Cc1cc(C)nc(NC2=NCC(=O)N2c2cc(Cl)cc(Cl)c2)n1,.,.,.,?,.,.
O=c1cc(N2CCCCC2)c(-c2ccccc2)nn1Cc1ccccc1Cl,.,.,?,.,?,?
O=C(Cn1cnc2cc([N+](=O)[O-])ccc2c1=O)Nc1ccccc1-c1ccccc1,?,.,?,.,.,23.1µM
Cc1ccc(-c2noc(CN(C3CCCCC3)S(=O)(=O)c3ccc(C)cc3)n2)cc1,/,/,10µM,.,/,13µM

# Screening results from PubChem.
